# Results as given in PubChem BioAssay (NCI).
# Values joined by “and” are separate entries in the source; they are usually repeats but may differ in a detail not shown here. Identical values can stand only once. Compounds without any hit were thinned out: in the full panel of roughly 83,000, 20% have a hit.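 Method: cells in 96-well plates; compound added at one concentration; 48 h incubation; percent growth measured; values under 10 scored active.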 Active and inactive are the calls of the source.
# System: MDA-MB-468 breast
# Experiment: NCI-60 one-dose screen, 48 h (100 = growth as untreated, 0 = no growth, -100 = all killed)
# Conditions: 10 µM unless noted
row,SMILES,growth
1,BrC1=C(Br)C(Br)(Br)C(Br)=C1Br,97.7% (inactive)
2,O=C(/C=C/C=C/c1ccc2c(c1)OCO2)N1CCCCC1,106% (inactive) and 105% (inactive)
3,CC(=O)c1ccc(Br)c([N+](=O)[O-])c1,112% (inactive)
4,CSc1cccc([N+](=O)[O-])c1,94.1% (inactive)
5,CCCCSc1nnc(-c2ccc(-c3ccc(Cl)cc3)nc2C)o1,107% (inactive)
6,COc1cc(NCCCCCCCNC(C)C)c2nccc(C)c2c1,9.01% (active) and 13.7% (inactive)
7,CC1(C)N=C(N)N=C(N)N1c1ccc(CCCCc2ccccc2)c(Cl)c1,-20.8% (active)
8,Brc1ccc2[nH]cc(-c3cncn3CCc3ccccc3)c2c1,17.2% (inactive)
9,O=S(=O)(NCCCNc1cc(-c2cn(-c3ccccc3)nc2-c2cccc(O)c2)ccn1)c1ccc(Cl)cc1,-15.9% (active)
10,CCOC(=O)/C(C#N)=C\Nc1ccc2ncnc(Nc3ccc(Cl)cc3Cl)c2c1,56.4% (inactive)
11,CC(C)=CCC[C@](C)(O)[C@H]1CC[C@]2(C)[C@@H]1CC[C@@H]1[C@@]3(C)CCC(NC(=O)c4ccccc4C(=O)O)C(C)(C)[C@@H]3CC[C@]12C (stereo not given in full),89.4% (inactive)
12,COc1ccc(OC)c2c1[nH]c(=O)c1c3ncccc3cn21,12.2% (inactive)
13,Cc1nn(-c2ccc(F)cc2)c2ncnc(Oc3ccc(NC(=O)Nc4ccc(Cl)c(C(F)(F)F)c4)cc3)c12,97.8% (inactive)
14,O=C1/C(=C/c2ccccc2)CN(CCC(=O)N2C/C(=C\c3ccccc3)C(=O)/C(=C/c3ccccc3)C2)C/C1=C\c1ccccc1,66.9% (inactive)
15,S=C(c1ccc2c(c1)OCO2)N1CCN(c2cccc(Cl)c2)CC1,6.42% (active)
16,COc1ccc(C(O)c2ccccc2)cc1 (stereo not given),3.29% (active)
17,N=C(N)c1ccc(-c2ccc(-c3ccc(Cl)cc3Cl)s2)cc1,-57.1% (active)
18,CCCCCCCCCc1ccc(OCCOCCOCCOCCOCCOCCOCCOCCOCCO)cc1,-11.7% (active)
19,COc1ccc(/C=C2\SC(=Nc3cc(C)[nH]n3)NC2=O)cc1,82.6% (inactive)
20,O=C(NCCCCCCCNC(=O)OCc1ccc2c(Cl)cc(Cl)c(O)c2n1)OCc1ccc2c(Cl)cc(Cl)c(O)c2n1,-57.3% (active)

row,SMILES,growth
1,CCOc1ccc2nc(C)cc(Nc3ccc(Br)cc3)c2c1,100% (inactive)
2,CCOC(=O)C(=Cc1ccc(-c2ccccc2)cc1)C(=O)OCC,53% (inactive)
3,COc1ccc2sc3c(NCCCN)nc4ccccc4c3c(=O)c2c1,48.6% (inactive)
4,Clc1ccc(Nc2nnc(CNc3ccccc3)c3ccccc23)cc1,-16.4% (active)
5,COc1ccc(OC)c(/C=N/Nc2ncnc3c2c(C)nn3C)c1,106% (inactive)
6,O=C(/C=C/c1cccc(Br)c1)c1cccc(OCCCCOc2cccc(C(=O)/C=C/c3cccc(Br)c3)c2)c1,102% (inactive)
7,N#Cc1ncc(-c2cc(F)c(F)c(F)c2)c(NC2CCCCCC2)n1,87.6% (inactive)
8,O=C(Nc1ccc2c(ccn2Cc2ccccn2)c1)c1cnccn1,103% (inactive)
9,COc1ccc(-c2cc(/C=C/C(=O)c3ccc(N)cc3)[nH]n2)cc1OC,-1.28% (active)
10,C/C(N)=C(\C#N)C(=O)c1ccccc1,97.7% (inactive)
11,COc1cccc(-c2nc3sccn3c2-c2ccnc(NCCCNS(=O)(=O)c3ccc(C(F)(F)F)cc3)c2)c1,42.5% (inactive)
12,O=C1c2ccccc2C(=O)c2c(O)c(Cl)cc(O)c21,-15.7% (active)
13,O=C1CSC(c2ccccc2Cl)N1c1nnc(Cn2nnc3ccccc32)o1 (stereo not given),82.7% (inactive)
14,CC(Br)c1nc2ccccc2cc1C(N)=O (stereo not given),105% (inactive)
15,CC(C)c1ccc(COCc2cc(CN3CCCC3)c(O)c3ncccc23)cc1,-21.1% (active)
16,Cn1cc(-c2ccc3nc(-c4ccc(CC(=O)ONc5cc(C(C)(C)C)on5)cc4)cnc3c2)cn1,45.8% (inactive)
17,COc1ccc(Oc2nc(Nc3ccc(N4CCCCC4)nc3)ncc2NC(=O)c2cc(OC)cc(OC)c2)cc1,23.4% (inactive)
18,O=C1c2c(c(=O)[nH]c3ccccc23)CCN1Cc1ccccc1,101% (inactive)
19,N#CCCN1C/C(=C/c2ccc(Cl)cc2)C(=O)/C(=C/c2ccc(Cl)cc2)C1,-66.5% (active)
20,CCOC(=O)c1c(C)nc2ccccc2c1/C=C/c1ccc(F)cc1,-2.47% (active)
